POLK inh = inhibitors of human DNA polymerase kappa. Q9UBT6. 400,000 compounds, 0.53% hits. Potency, µM (highest dose often 107 µM), without a hit: at the top dose activity, negative = inhibition, usual class: inhibitors. purified Pol kappa, fluorescent DNA synthesis assay, 10 min. AID 588579; note: % is set by controls: 0 for no effect and ±100 for the full control effect
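Here, compound and 10 nM enzyme are combined for 15 min at room temperature; adding 50 nM substrate (final) starts DNA synthesis, tracked by fluorescence at 0 and 10 min against buffer-only wells.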
L3MBTL1 block = blocks human L3MBTL1. Q9Y468. AlphaScreen L3MBTL1–H3K9me1 peptide binding. Potency, µM (series often up to 57.1 µM), for the others: top-dose activity, negative = inhibition, usual class: inhibitors. 230,000 compounds, 0.66% hits. AID 485360; note: % is set by controls: 0 for no effect and ±100 for the full control effect; nearly all actives have a fitted effect of over 60% in size
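Read-out is AlphaScreen signal from streptavidin donor and nickel chelate acceptor beads (10 ug/mL final each) bridging L3MBTL1 (50 nM) and biotinylated K9-monomethylated H3(1-15) peptide (75 nM), after 30 min compound exposure at room temperature.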
POLI inh = blocks human DNA polymerase iota activity | 390,000 compounds, 1% hits | Potency, µM (titrated, usually from 115 µM), for the others: at the highest dose activity, negative = inhibition, usual class: inhibitors | Pol iota fluorescent replication assay, 10 min | AID 588590
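Fluorescent replication assay read twice, at 0 min and 10 min after adding 50 nM (final) substrate. Enzyme (10 nM) and compounds were first incubated 15 min at room temperature; enzyme-free buffer wells were negative controls.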
POLB inh = inhibitors of human DNA polymerase beta. Potency, µM (titrated, usually from 114 µM), for inactives: at the top dose activity change, negative = inhibition, usual class: inhibitors. AID 485314. 340,000 compounds, 1.3% hits. Pol beta primer extension/strand displacement, fluorescence kinetic. P06746; note: % is set by controls: 0 for no effect and ±100 for the full control effect
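Values derive from four-parameter Hill fits of normalized kinetic data: reads at 0 and 10 min following addition of 50 nM substrate to 10 nM Pol beta preincubated 15 min with compound.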
Pol eta inh-1 = blocks human DNA polymerase eta activity; 390,000 compounds, 1.2% hits; Potency, µM (top dose mostly 114 µM), for inactives: at the highest dose activity change, negative = inhibition, hits mostly inhibitors; Q9Y253; recombinant Pol eta, fluorescent DNA replication assay; note: % is set by controls: 0 for no effect and ±100 for the full control effect
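Fluorescent replication assay: 50 nM final substrate added after a 15 min room-temperature compound preincubation with 10 nM enzyme. Signal taken at 0 min and again at 10 min.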
APEX1 inh = APE1 (human) endonuclease inhibition; P27695; recombinant APE1, TAMRA/BHQ-2 abasic DNA cleavage fluorescence; Potency, µM (top dose mostly 65.8 µM), for the others: at the top dose activity change, negative = inhibition, usual class: inhibitors; 350,000 compounds, 0.35% hits;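 note: plate controls were vehicle for no effect and reference inhibitor for full effect; nearly all actives have a fitted effect of over 55% in size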
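0.75 nM APE1 + cpd, 15 min RT; start w/ 50 nM TAMRA/BHQ-2 THF-abasic dsDNA; kinetic fluor 525/598 nm ×3 reads @60 s; Δ(read3−read1); normalized to DMSO and NSC13755 control wells.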
Pol eta inh-2 = confirmation of human DNA polymerase eta inhibitors; Pol eta primer extension, TAMRA/BHQ fluorescence, 10 min; Potency, µM, most hits filed as inhibitors; shares compounds with Pol eta inh-1; AID 720502; 2,600 compounds, 64% hits
The depositor's hits bear a star; ? = inconclusive; . = not tested or not shown; [ ] = remark or other dose. In the library only some 2.5% were active in any assay of this set; here they are far more common. Calls come from the whole dose curve; as a rule, active = well fitted curve in the direction sought with a large enough effect; inconclusive = small, poorly fitted or top-dose-only effect, or another doubt; inactive = no such curve, though single readings can be large; an effect the other way counts as inactive or inconclusive. Potency is the fitted concentration of half-maximal effect.

SMILES	POLK inh	L3MBTL1 block	POLI inh	POLB inh	Pol eta inh-1	APEX1 inh	Pol eta inh-2
COc1cc(/C=C/C(=O)c2ccc(NS(=O)(=O)c3ccc(C)cc3)cc2)cc(OC)c1O	-13%	-14%	?	-14%	10µM*	-10%	?
C=C1CC[C@@H]2[C@](C)(CCC[C@@]2(C)/C=C/[C@@H](O)C(C)(C)O)[C@H]1CC(=O)NCCS(=O)(=O)O	?	.	-10%	.	18µM*	.	?
CC(=C/C(=O)O)/C=C/c1ccco1	?	?	89µM*	?	?	-6%	?
COc1cc(/C=C2/C(=O)NN(c3ccc(C)c(Cl)c3)C2=O)cc([N+](=O)[O-])c1O	4%	.	8%	35µM*	28µM*	-26%	85*
CCCC1=Nc2cc(C(=O)NC3CCCCC3)ccc2Sc2ccc(C)cc21	-12%[60.1 µM]	.	24%	3%	-11%	.	.
Cc1cccc(NC(=O)CCc2nnc3ccc(NCc4ccco4)nn23)n1	1%	.	36%	?	25µM*	-11%	76*
O=C(OCC(=O)N1CCN(C(=O)c2ccco2)CC1)c1cc(-c2ccc(Cl)c(Cl)c2Cl)nc2ccccc12	-5%	.	?	6%	?	17%	.
Cc1ccc(Nc2cc(C(=O)NC3CCCC3)c3ccccc3n2)cc1C	-26%[60.1 µM]	.	10%	-4%	-4%	.	.
CCO[C@@H]1O[C@H](C(COCc2ccccc2)OCc2ccccc2)[C@H](OCc2ccccc2)[C@H]1O (stereo partly drawn)	.	.	.	.	.	0%[21 µM]	.
O=C(CCC(=O)Nc1ccc(F)cc1)N/N=C/c1ccncc1	-6%	.	2%	35%	-8%	18%	.
NC(=O)C(CC(=O)O)NC(=O)[C@@H]1CCOc2c(I)cc([N+](=O)[O-])cc2C(=O)N[C@@H](CO)C(=O)N[C@@H](Cc2ccc(O)cc2)C(=O)N1 (stereo partly drawn)	35µM*	?	?	0%	20µM*	?	30*

Screening results as filed in PubChem BioAssay.
